From PubChem BioAssay come the findings set out here.

The structures appear in SMILES notation. Results filed as inconclusive are left out. Activity calls are given as the source filed them.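 The calls were made as follows, unless noted: active = normalized viability below 100% at a tested concentration; inactive = the rest.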

A short description of test [1]: viability loss in pontine glioma line – cell-based, SU-DIPG-XVII, MIPE5.0, CellTiter-Glo, qHTS, dose response (AID 1347060; cut-off not given, nearly all actives have AC50 up to about 26 µM;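 as to AC50: cells exposed to compound for 48 hours before viability readout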). The following applies: CellTiter-Glo ATP luminescence. Background: In ATP-based viability assays light output follows the ATP content of the culture.
Test [2] is described as follows: viability loss in pontine glioma line – cell-based, SU-DIPG-XIII, MIPE4.0, CellTiter-Glo, qHTS, dose response (AID 1347061; cut-off not given, nearly all actives have AC50 up to about 37 µM;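 also: cells exposed to compound for 48 hours before readout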). The note with it: CellTiter-Glo ATP luminescence.
Test [3] is described as follows: viability loss in pontine glioma line – cell-based, SU-DIPG-XXV, MIPE5.0, CellTiter-Glo, qHTS, dose response (AID 1347065; cut-off not given, nearly all actives have AC50 up to about 26 µM;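 also: cells exposed to compound for 48 hours before ATP readout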). The note with it: CellTiter-Glo ATP luminescence.
A short description of test [4]: JHH-DIPG-1 glioma cell viability, MIPE5.0 library, CellTiter-Glo luminescence, qHTS (AID 1347067; cut-off not given, nearly all actives have AC50 up to about 26 µM;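 also: cells exposed to compound for 48 hours before readout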). The following applies: JHH-DIPG-1 glioma viability, CellTiter-Glo ATP luminescence.
Test [5] can be described thus: growth inhibition of DIPG cells – cell-based, MIPE5.0 library, qHTS (AID 1347068; cut-off not given, nearly all actives have IC50 up to about 30 µM). The following applies: SU-DIPG-XXV viability. In general terms: qHTS replaces the single test concentration by a dilution series.
Test [6] can be described thus: viability loss with induced miR-34 in A549 – imaging, A549 dox-inducible miR-34, nuclei and caspase counts, primary screen (AID 1347080;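 active = compounds whose cell count with miR-34 switched on is under 0.7 times the count with it off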). The note with it: A549 miR-34 inducible, Hoechst nuclei count, 48 h.
A short description of test [7]: compounds altering HSF1 focus formation in cells – imaging, Selleck Cancer Library (AID 1347162; in the data active = plate-normalised HSF1 focus index below about 0.46). The note with it: human cells, HSF1 nuclear foci imaging, at 10 µM; SSMD: measured here: HSF1 foci SSMD mean; cell count: measured here: cell number; plate-normalised HSF1 focus index: stronger effect = lower value.
Test [8] can be described thus: MELAS cybrid and Rieske KO viability enhancers – cell-based, MELAS cybrids, Rieske KO mouse fibroblasts, CellTiter-Glo, primary screen (AID 1508586;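 active = mean z-score across replicates of 1.96 or higher in either the MELAS or the Rieske mutant cell line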;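 also: z relative to plate mean and SD of compound and empty wells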). The note with it: low glucose.
A short description of test [9]: drug combination growth inhibition, ovarian cancer – cell-based, oncology-focused library, rucaparib conditional, profiling panel (AID 1508598). The note with it: patient-derived ovarian cancer cells, CellTiter-Glo viability, 144 h, stronger effect = lower value.
Test [10] can be described thus: viability loss in pontine glioma line – cell-based, JHH-DIPG-1, MIPE4.0, CellTiter-Glo, qHTS, dose response (AID 1347062; cut-off not given, nearly all actives have AC50 up to about 27 µM;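 as to AC50: cells exposed to compound for two days before readout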). The note with it: JHH-DIPG-1 viability, CellTiter-Glo ATP luminescence.
The nature of test [11]: viability loss in pontine glioma line – cell-based, SU-DIPG-IV, MIPE4.0, CellTiter-Glo, qHTS, dose response (AID 1347063; cut-off not given, nearly all actives have AC50 up to about 30 µM;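 also: compound exposure lasted 48 hours before the viability readout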). The following applies: CellTiter-Glo ATP luminescence.
Test [12] in a line: viability loss in pontine glioma line – cell-based, SU-DIPG-XIII, MIPE5.0, CellTiter-Glo, qHTS, dose response (AID 1347064; cut-off not given, nearly all actives have AC50 up to about 23 µM). The following applies: CellTiter-Glo ATP luminescence.
A short description of test [13]: growth inhibition of DIPG cells – cell-based, MIPE4.0 library, CellTiter-Glo luminescence, qHTS (AID 1347066; cut-off not given, nearly all actives have AC50 up to about 30 µM;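 also: cells exposed to compound for 48 hours before readout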). The following applies: SU-DIPG-VI viability, CellTiter-Glo ATP luminescence.
The mark [14] stands for this setting: stronger effect = lower value, cell number ratio, induced over uninduced.
[15] abbreviates: measured here: relative caspase fold change +Dox/-Dox.
[16] abbreviates: measured here: total cells with miR-34 induction, stronger effect = lower value.
The mark [17] stands for this setting: measured here: total cells without miR-34 induction.
Where [18] appears, read: MELAS cybrid survival, CellTiter-Glo 48 h, stronger effect = higher value.
[19] abbreviates: Rieske KO mouse fibroblast survival, CellTiter-Glo 72 h.

As a reminder, the viability is a read-out of living cells in per cent, often relative to untreated cells. Consider `CN1CCN(CCOc2cc(OC3CCOCC3)c3c(Nc4c(Cl)ccc5c4OCO5)ncnc3c2)CC1`, for which the result in [1], in test [2], in [3], in test [4] and in test [5] was inactive. Also, the fold change is 0.876 (inactive) in test [6] (setting [14]) and 1 in test [6] (setting [15]). The cell count in test [6] (setting [16]) amounted to 1170; in test [6] (setting [17]) it was 1330; in [7] it was 7430. Further, the SSMD in [7] is -0.947. Also, the plate-normalised HSF1 focus index in test [7] was 0.94 (inactive). In addition, the z-score in test [8] (setting [18]) is 0.931 (inactive); in test [8] (setting [19]), -0.384. Also, the viability was 98.7% (active) in test [9] (at 0.000305 µM, OCI-C5x cells, with rucaparib 10 µM, 100% = cells with rucaparib alone); 98.5% (active) in test [9] (at 0.000305 µM, OCI-C5x cells, without rucaparib); 98.8% (active) in [9] (at 0.000305 µM, OCI-P5x cells, with rucaparib 20 µM, 100% = cells with rucaparib alone); 104% (inactive) in test [9] (at 0.000305 µM, OCI-P5x cells, without rucaparib); 107% (inactive) in test [9] (at 0.00122 µM, OCI-C5x cells, with rucaparib 10 µM, 100% = cells with rucaparib alone); 98.2% (active) in test [9] (at 0.00122 µM, OCI-C5x cells, without rucaparib). The viability in [9] (at 0.00122 µM, OCI-P5x cells, with rucaparib 20 µM, 100% = cells with rucaparib alone) was 102% (inactive); in test [9] (at 0.00122 µM, OCI-P5x cells, without rucaparib) it was 90.6% (active); in [9] (at 0.00488 µM, OCI-C5x cells, with rucaparib 10 µM, 100% = cells with rucaparib alone) it was 97.5% (active); in [9] (at 0.00488 µM, OCI-C5x cells, without rucaparib) it was 94.4% (active); in [9] (at 0.00488 µM, OCI-P5x cells, with rucaparib 20 µM, 100% = cells with rucaparib alone), 102% (inactive); in [9] (at 0.00488 µM, OCI-P5x cells, without rucaparib) it was 91.3% (active). Further, the viability was 107% (inactive) in [9] (at 0.0195 µM, OCI-C5x cells, with rucaparib 10 µM, 100% = cells with rucaparib alone); 94.6% (active) in [9] (at 0.0195 µM, OCI-C5x cells, without rucaparib); 96.6% (active) in test [9] (at 0.0195 µM, OCI-P5x cells, with rucaparib 20 µM, 100% = cells with rucaparib alone); 89% (active) in [9] (at 0.0195 µM, OCI-P5x cells, without rucaparib); 105% (inactive) in [9] (at 0.0781 µM, OCI-C5x cells, with rucaparib 10 µM, 100% = cells with rucaparib alone); 94.2% (active) in test [9] (at 0.0781 µM, OCI-C5x cells, without rucaparib). Further, the viability was 82.4% (active) in [9] (at 0.0781 µM, OCI-P5x cells, with rucaparib 20 µM, 100% = cells with rucaparib alone); 83% (active) in [9] (at 0.0781 µM, OCI-P5x cells, without rucaparib); 104% (inactive) in [9] (at 0.313 µM, OCI-C5x cells, with rucaparib 10 µM, 100% = cells with rucaparib alone); 95.8% (active) in [9] (at 0.313 µM, OCI-C5x cells, without rucaparib); 69% (active) in [9] (at 0.313 µM, OCI-P5x cells, with rucaparib 20 µM, 100% = cells with rucaparib alone); 72.2% (active) in [9] (at 0.313 µM, OCI-P5x cells, without rucaparib). The viability in test [9] (at 1.25 µM, OCI-C5x cells, with rucaparib 10 µM, 100% = cells with rucaparib alone) was 91.7% (active); in test [9] (at 1.25 µM, OCI-C5x cells, without rucaparib), 87.9% (active); in test [9] (at 1.25 µM, OCI-P5x cells, with rucaparib 20 µM, 100% = cells with rucaparib alone) it was 58.9% (active); in test [9] (at 1.25 µM, OCI-P5x cells, without rucaparib), 64.4% (active); in test [9] (at 5 µM, OCI-C5x cells, with rucaparib 10 µM, 100% = cells with rucaparib alone), 32.8% (active); in test [9] (at 5 µM, OCI-C5x cells, without rucaparib), 53.2% (active). In addition, the viability in [9] (at 5 µM, OCI-P5x cells, with rucaparib 20 µM, 100% = cells with rucaparib alone) is 5.51% (active); in test [9] (at 5 µM, OCI-P5x cells, without rucaparib) it was 52.2% (active).
For orientation: AC50 means the midpoint of the concentration-response curve, whichever way the signal moves. Regarding `CC(C)(C)c1nc2c3cc[nH]c(=O)c3c3cc(F)ccc3c2[nH]1`, the AC50 in test [1] was 16600 nM (active); in test [3], 1480 nM (active). For the same molecule, the result in test [2] was inactive.
On to `COc1cc(NC(=O)c2ccc(-c3ccc(Cl)cc3)o2)cc(OC)c1`, for which the result in test [1], in test [12], in test [3], in [13], in test [4] and in test [5] was inactive. Also, the AC50 is 935 nM (active) in test [10] and 6620 nM (active) in [11]. Also, the values for the fold change in [6] (setting [14]) and in test [6] (setting [15]) were 0.861 (inactive) and 0.756, respectively. The cell count was 9550 in test [6] (setting [16]) and 11100 in [6] (setting [17]). The values for the z-score in test [8] (setting [18]) and in test [8] (setting [19]) were -0.392 (inactive) and 0.568, respectively.
`O=C(c1ccc(F)cc1)N1CCC[C@H](c2nc(-c3ccc(F)cc3)no2)C1`: the molecule was called inactive in test [1], in [10], in test [11], in [12], in [3] and in test [13]. For the same molecule, the call in test [4] and in [5] was inactive.
`Cc1cc(SCc2sc(-c3ccc(C(F)(F)F)cc3)nc2C)ccc1OCC(=O)O`: the molecule was called inactive in [1], in test [10], in [11], in [12], in [3] and in test [13]. The outcome in [4] and in test [5] was inactive.
For the molecule `Cc1ccc(NC(=O)C2(c3ccc4c(c3)OC(F)(F)O4)CC2)nc1-c1cccc(C(=O)O)c1`, the result in [1], in test [12], in test [3], in [4] and in test [5] was inactive. Further, the AC50 was 83.3 nM (active) in test [10], 118 nM (active) in test [11] and 1180 nM (active) in [13]. Besides, the fold change is 0.92 (inactive) in [6] (setting [14]) and 0.757 in test [6] (setting [15]). Moreover, the cell count in test [6] (setting [16]) amounted to 8150; in test [6] (setting [17]), 8860. Also, the z-score is -0.25 (inactive) in test [8] (setting [18]) and -0.226 in test [8] (setting [19]).
